The record followed here is the supplement of paper PMC9844399.

Each structure is given as a SMILES string. Counter-ions that a name gives are not always drawn. Values without a mark were called inactive.
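Further: High-content confocal imaging of branched-DNA amplified FISH in 384-well plates, Hoechst-defined nuclei, score is well value minus plate DMSO median over DMSO robust SD, four wells per compound.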

The subject of the assay is HeLa. Kind of assay: MALAT1 nuclear FISH intensity, robust Z-score vs DMSO; higher = more nuclear MALAT1 lncRNA, active = -3 or less. The settings on record: 10 µM; 6 h.
Consider `Oc1ccc(Nc2nc(-c3ccc(Cl)cc3)cs2)cc1`, for which the “MALAT1 nuclear FISH intensity” value is -1.04.

Turning to `CC/C(=C(\c1ccccc1)c1ccc(OCCN(C)C)cc1)c1ccccc1` [Tamoxifen citrate], the “MALAT1 nuclear FISH intensity” value is 1.26.

With `N=C(N)N`, the “MALAT1 nuclear FISH intensity” value is -0.363.

With `CN1CCC[C@@H]1CCO[C@](C)(c1ccccc1)c1ccc(Cl)cc1` [Clemastine Fumarate], the “MALAT1 nuclear FISH intensity” value is -0.977.

In the case of `Cc1[nH]c2ccccc2c1CCNC(=O)c1ccccc1F`, the “MALAT1 nuclear FISH intensity” value is -0.887.

Consider `CCOC(=O)[C@H](CCc1ccccc1)N[C@@H](C)C(=O)N1CCC[C@H]1C(=O)O` [Enalapril], for which the “MALAT1 nuclear FISH intensity” value was 0.257.

`O=C1CN2Cc3c(ccc(Cl)c3Cl)N=C2N1` [Anagrelide]: the “MALAT1 nuclear FISH intensity” value is 0.344.

`CC(C)c1nc(N(C)S(C)(=O)=O)nc(-c2ccc(F)cc2)c1/C=C/[C@@H](O)C[C@@H](O)CC(=O)O` [Rosuvastatin calcium]: the “MALAT1 nuclear FISH intensity” value was -0.375.

On to `COC1=CC(=O)C[C@@H](C)[C@]12Oc1c(Cl)c(OC)cc(OC)c1C2=O` [(+)-Griseofulvin], for which the “MALAT1 nuclear FISH intensity” value was -1.05.

Turning to `Oc1cc(O)cc(/C=C/c2ccc(O)c(O)c2)c1` [Piceatannol], the “MALAT1 nuclear FISH intensity” value was -1.71.

In the case of `O=C(O)CCC/C=C\C[C@@H]1[C@@H](/C=C/[C@@H](O)COc2cccc(C(F)(F)F)c2)[C@H](O)C[C@@H]1O` (racemic) [Fluprostenol], the “MALAT1 nuclear FISH intensity” value is 0.276.

Take `O=Nc1c(-c2c(O)[nH]c3ccccc23)[nH]c2ccccc12` [Indirubin-3'-monoxime]: the “MALAT1 nuclear FISH intensity” value is -2.22.

`Cc1cccc(C)c1OCC(=O)N[C@@H](Cc1ccccc1)[C@@H](O)C[C@H](Cc1ccccc1)NC(=O)[C@H](C(C)C)N1CCCNC1=O` [Lopinavir]: the “MALAT1 nuclear FISH intensity” value was 1.35.

With `O=c1[nH]cnc2c1ncn2[C@H]1CC[C@@H](CO)O1` [Didanosine], the “MALAT1 nuclear FISH intensity” value was -0.434.

Take `CCc1ccc(CCOc2ccc(CC3SC(=O)NC3=O)cc2)nc1` (centres undefined): the “MALAT1 nuclear FISH intensity” value was -0.494.

As to `CCCCC/C=C\C/C=C\CCCCCCCC(=O)O` [Linoleic acid], the “MALAT1 nuclear FISH intensity” value is -0.23.

As to `C[C@]12C=CC(=O)N[C@@H]1CC[C@@H]1[C@@H]2CC[C@]2(C)[C@@H](C(=O)Nc3cc(C(F)(F)F)ccc3C(F)(F)F)CC[C@@H]12` [Dutasteride], the “MALAT1 nuclear FISH intensity” value was -0.729.

Turning to `O=c1[nH]cc(F)c(=O)[nH]1` [Fluorouracil (5-Fluorouracil)], the “MALAT1 nuclear FISH intensity” value is 0.369.

Take `CC[C@@H]1C(=O)OC[C@@H]1Cc1cncn1C`: the “MALAT1 nuclear FISH intensity” value is -0.179.

For `CCCCC(=O)N(Cc1ccc(-c2ccccc2-c2nnn[nH]2)cc1)[C@H](C(=O)O)C(C)C` [Valsartan], the “MALAT1 nuclear FISH intensity” value was 0.00591.

`Cc1onc(-c2ccccc2Cl)c1C(=O)N[C@@H]1C(=O)N2[C@@H]1SC(C)(C)[C@@H]2C(=O)O`: the “MALAT1 nuclear FISH intensity” value is -0.819.

With `C[C@H]1O[C@@H](O[C@H]2[C@@H](O)C[C@H](O[C@H]3[C@@H](O)C[C@H](O[C@H]4CC[C@@]5(C)[C@H](CC[C@@H]6[C@@H]5C[C@@H](O)[C@]5(C)[C@@H](C7=CC(=O)OC7)CC[C@]65O)C4)O[C@@H]3C)O[C@@H]2C)C[C@H](O)[C@@H]1O` [Digoxin], the “MALAT1 nuclear FISH intensity” value was 3.27.

In the case of `CCN(CC)C(=O)N1CCN(C)CC1` [Diethylcarbamazine citrate], the “MALAT1 nuclear FISH intensity” value is 0.786.

As to `CCOc1cc(CC(=O)N[C@@H](CC(C)C)c2ccccc2N2CCCCC2)ccc1C(=O)O` [Repaglinide], the “MALAT1 nuclear FISH intensity” value was -0.349.

For the compound `CCCCC/C=C\C/C=C\C/C=C\CC1OC1CCCC(=O)O` (centres undefined) [5,6-Epoxyeicosatrienoic acid], the “MALAT1 nuclear FISH intensity” value was -0.739.

With `COc1nc(N)nc2c1ncn2[C@@H]1O[C@H](CO)[C@@H](O)[C@@H]1O` [Nelarabine], the “MALAT1 nuclear FISH intensity” value was 0.301.

For the compound `CC(=O)Oc1ccc(C(c2ccc(OC(C)=O)cc2)c2ccccn2)cc1` [Bisacodyl], the “MALAT1 nuclear FISH intensity” value is -0.416.

Turning to `COCCc1ccc(OCC(O)CNC(C)C)cc1` (centres undefined) [Metoprolol Tartrate], the “MALAT1 nuclear FISH intensity” value was -0.751.

As to `C#C[C@]1(O)CC[C@H]2[C@@H]3CCC4=CCCC[C@@H]4[C@H]3C(=C)C[C@@]21CC` [Desogestrel], the “MALAT1 nuclear FISH intensity” value is -0.0225.

Take `CC(=O)c1ccc(S(=O)(=O)NC(=O)NC2CCCCC2)cc1` [Acetohexamide]: the “MALAT1 nuclear FISH intensity” value was -0.957.

With `CC(C)CCC[C@@H](C)[C@H]1CC[C@H]2[C@@H]3C(=O)C=C4C[C@@H](O)CC[C@]4(C)[C@H]3CC[C@]12C` [7-Ketocholesterol], the “MALAT1 nuclear FISH intensity” value is -0.921.

For the compound `CCOC(=O)C1=C(C)NC(=S)NC1c1cccc(O)c1` (centres undefined) [Monastrol], the “MALAT1 nuclear FISH intensity” value is -2.86.

`CCCCC1C(=O)N(c2ccccc2)N(c2ccccc2)C1=O` [Phenylbutazone]: the “MALAT1 nuclear FISH intensity” value is -1.49.

`COCCCCCCCCCCCC(=O)O` [12-Methoxydodecanoic acid]: the “MALAT1 nuclear FISH intensity” value is -0.53.

For the compound `COc1ccc(-c2ccc3cc(C(=O)O)ccc3c2)cc1C12CC3CC(CC(C3)C1)C2` [Adapalene], the “MALAT1 nuclear FISH intensity” value was -0.946.

In the case of `CNC(=O)c1cc(Oc2ccc(NC(=O)Nc3ccc(Cl)c(C(F)(F)F)c3)cc2)ccn1` [Sorafenib], the “MALAT1 nuclear FISH intensity” value was -0.772.

As for `COc1c(C=O)c(O)cc2c1C(=O)c1ccccc1C2=O` [Damnacanthal], the “MALAT1 nuclear FISH intensity” value is 1.98.

Take `CCCCCCCC/C=C\CCCCCCCCOC[C@H](COP(=O)([O-])OCC[N+](C)(C)C)OC(C)=O`: the “MALAT1 nuclear FISH intensity” value was -0.101.

As for `Cc1nc2n(c(=O)c1CCN1CCC(c3noc4cc(F)ccc34)CC1)CCCC2O` (centres undefined) [Paliperidone], the “MALAT1 nuclear FISH intensity” value was 0.851.
